# Results: PubChem BioAssay AID504773 (Broad Institute, 2011)
# Entries with a potency or affinity are not part of this list. The source made the active and inactive calls.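 The calls were made as follows: active = polarization signal falls with dose and the fitted half-maximal concentration is at or below ten times the sample's top valid dose; inconclusive = flat curve at 30 to 70% inhibition, or poor fit; inactive = signal rises, flat within 30%, or potency beyond limit.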
# Biological target: Golgi-associated PDZ and coiled-coil motif-containing protein (Homo sapiens) (UniProt Q9HD26)
# Experiment: CAL PDZ peptide-binding inhibitors, dose response, biochemical, fluorescence polarization, Cerulean-tagged CAL PDZ, cherry-picks (AID 504773)
# Settings: 1 h; series mostly up to 50 µM
row,Structure (SMILES),outcome
1,O=C(c1ccc(F)cc1Cl)N1CCC2(CC1)OCCO2,inactive
2,CSC1=NP(=S)(SC)N2CCCC2=C1C#N (stereo unspecified),inactive
3,Cn1c(=O)c2c(nc(-c3ccc(N(CCCl)CCCl)cc3)n2C)n(C)c1=O,inactive
4,CC(C)CN1CCN(Cc2cccc3c2OCO3)CC1CCO (stereo unspecified),inactive
5,O=C1CN=C(c2ccccc2)c2oc3ccc(Br)cc3c2N1,inactive
6,COc1cc(/C=C2\C(=O)NC(=O)N(c3ccccc3)C2=O)c([N+](=O)[O-])cc1OC,inactive
7,Cc1cc(C)c(C(=O)N2CCC3(CC2)OCCO3)c(C)c1,inactive
8,O=c1[nH]c(CN2CC=C(c3ccccc3)CC2)nc2scc(-c3ccccc3)c12,inactive
9,c1ccc2[nH]c(CCNC3CCCCC3)nc2c1,inactive
10,COc1ccc(CNCCc2c[nH]c3ccccc23)c(OC)c1OC,inactive
11,COc1cc(C)cc(CN2CC=C(c3ccccc3)CC2)c1O,inactive
